Reference: PubChem BioAssay (NCATS)
Records with an inconclusive call do not appear. Activity calls are given as the source filed them. Unless noted, calls follow the shape of the full dose curve.

Key:
[1] = biological target: Peroxisome proliferator-activated receptor delta (Homo sapiens) (UniProt Q03181); experiment: qHTS assay for small molecule antagonists of peroxisome proliferator-activated receptor delta signaling (AID 588535; active = well fitted inhibition curve with a large enough effect in the signal ratio, with a control signal flat, not every such curve was filed as active; the % refers to the signal ratio)
Chain of Peroxisome proliferator-activated receptor delta (Homo sapiens) (Q03181 whole entry, looked up): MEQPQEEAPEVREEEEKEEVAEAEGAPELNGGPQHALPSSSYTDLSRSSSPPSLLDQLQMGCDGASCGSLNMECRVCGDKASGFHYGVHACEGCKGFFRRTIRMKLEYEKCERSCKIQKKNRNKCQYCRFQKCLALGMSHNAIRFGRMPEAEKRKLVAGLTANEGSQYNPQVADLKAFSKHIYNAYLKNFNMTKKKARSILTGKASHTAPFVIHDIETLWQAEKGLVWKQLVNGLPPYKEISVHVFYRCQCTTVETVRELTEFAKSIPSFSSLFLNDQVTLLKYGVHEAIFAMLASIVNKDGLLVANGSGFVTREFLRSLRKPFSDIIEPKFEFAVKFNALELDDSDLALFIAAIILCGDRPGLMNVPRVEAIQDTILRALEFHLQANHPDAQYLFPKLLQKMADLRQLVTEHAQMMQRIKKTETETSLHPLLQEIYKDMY
Outline: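 Cells were seeded at 4000 per well in assay medium containing 2% charcoal/dextran FBS and held 5 hrs at 37 C. Compounds were then added for 18 hrs. CCF4 substrate was applied for 2 hrs at room temperature before fluorescence reading.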

[2] = biological target: Peroxisome proliferator-activated receptor gamma (Homo sapiens) (UniProt P37231); experiment: qHTS assay for small molecule agonists of peroxisome proliferator-activated receptor gamma signaling (AID 588536; active = well fitted curve in the direction sought with a large enough effect in the signal ratio, with a control signal flat, not every such curve was filed as active; the % refers to the signal ratio;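 also: 0% = DMSO basal wells and 100% = rosiglitazone at 2 µM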)
Chain of Peroxisome proliferator-activated receptor gamma (Homo sapiens) (P37231 whole entry, looked up): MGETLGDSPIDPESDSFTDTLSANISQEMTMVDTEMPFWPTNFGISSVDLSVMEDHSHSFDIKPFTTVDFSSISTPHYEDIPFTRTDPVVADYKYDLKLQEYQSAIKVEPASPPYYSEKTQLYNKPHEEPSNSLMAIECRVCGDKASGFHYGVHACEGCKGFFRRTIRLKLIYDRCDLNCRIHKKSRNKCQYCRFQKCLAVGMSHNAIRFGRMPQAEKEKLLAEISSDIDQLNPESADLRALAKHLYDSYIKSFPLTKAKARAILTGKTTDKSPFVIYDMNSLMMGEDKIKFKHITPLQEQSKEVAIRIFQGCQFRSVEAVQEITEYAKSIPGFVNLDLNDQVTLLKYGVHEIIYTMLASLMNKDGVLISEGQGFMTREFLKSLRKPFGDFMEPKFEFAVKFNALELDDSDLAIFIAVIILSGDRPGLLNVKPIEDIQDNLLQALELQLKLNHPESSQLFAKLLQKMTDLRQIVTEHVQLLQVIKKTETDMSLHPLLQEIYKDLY
Outline: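 GeneBLAzer PPAR-gamma-UAS-bla HEK293 cells in 1% charcoal/dextran-treated FBS medium were treated 16 h at 37 C with compounds. Beta-lactamase activity was read by CCF4 ratio (460/530 nm). Response was normalized to 2 uM rosiglitazone (100%) and DMSO, then Hill-fitted for EC50 and efficacy.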

[3] = biological target: Vitamin D3 receptor (Homo sapiens) (UniProt P11473); experiment: qHTS assay for small molecule antagonists of vitamin D receptor signaling (AID 588541);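 also: receptor activated by calcitriol during compound treatment; series mostly up to about 77 µM; % is scaled to controls: 0 for no effect and ±100 for the full control effect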
Chain of Vitamin D3 receptor (Homo sapiens) (P11473 whole entry, looked up): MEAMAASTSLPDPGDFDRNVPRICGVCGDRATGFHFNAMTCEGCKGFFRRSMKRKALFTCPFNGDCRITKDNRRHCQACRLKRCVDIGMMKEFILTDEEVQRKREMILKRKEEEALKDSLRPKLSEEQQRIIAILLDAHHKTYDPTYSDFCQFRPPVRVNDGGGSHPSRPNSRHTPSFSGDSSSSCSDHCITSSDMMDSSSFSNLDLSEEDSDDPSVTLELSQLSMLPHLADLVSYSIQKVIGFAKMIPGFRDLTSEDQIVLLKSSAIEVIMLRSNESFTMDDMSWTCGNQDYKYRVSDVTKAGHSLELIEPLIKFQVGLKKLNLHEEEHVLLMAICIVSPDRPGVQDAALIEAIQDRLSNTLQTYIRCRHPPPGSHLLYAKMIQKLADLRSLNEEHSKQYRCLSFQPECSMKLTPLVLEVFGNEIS
Outline: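 VDR-UAS-bla HEK293T cells in 2% charcoal-stripped FBS were stimulated with 1-alpha,25-dihydroxyvitamin D3 (3 nM final) plus compound for 16 h at 37 C. The beta-lactamase CCF4 readout was normalized to 50 nM agonist and DMSO, and Hill fits gave IC50.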

[4] = biological target: Vitamin D3 receptor (Homo sapiens) (UniProt P11473); experiment: qHTS assay for small molecule agonists of vitamin D receptor signaling (AID 588543);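 also: 0% = DMSO basal and 100% = reference agonist control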
Outline: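 qHTS in agonist mode: compound titrations stimulate a VDR-driven β-lactamase reporter in HEK293T cells over 16 h at 37 °C. Response normalized to 50 nM 1α,25-dihydroxyvitamin D3 = 100%, DMSO = 0%; Hill fitting gives EC50 and maximal response.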

[5] = qHTS assay for small molecule agonists of retinoid X receptor alpha signaling (AID 588544); conditions: HEK293T RXRa-UAS-bla, beta-lactamase reporter, 18 h; 530 nm emission;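 as to activation: 0% = DMSO basal wells and 100% = reference agonist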
[6] = biological target: Retinoic acid receptor RXR-alpha (Homo sapiens) (UniProt P19793); experiment: as above
Chain of Retinoic acid receptor RXR-alpha (Homo sapiens) (P19793 whole entry, looked up): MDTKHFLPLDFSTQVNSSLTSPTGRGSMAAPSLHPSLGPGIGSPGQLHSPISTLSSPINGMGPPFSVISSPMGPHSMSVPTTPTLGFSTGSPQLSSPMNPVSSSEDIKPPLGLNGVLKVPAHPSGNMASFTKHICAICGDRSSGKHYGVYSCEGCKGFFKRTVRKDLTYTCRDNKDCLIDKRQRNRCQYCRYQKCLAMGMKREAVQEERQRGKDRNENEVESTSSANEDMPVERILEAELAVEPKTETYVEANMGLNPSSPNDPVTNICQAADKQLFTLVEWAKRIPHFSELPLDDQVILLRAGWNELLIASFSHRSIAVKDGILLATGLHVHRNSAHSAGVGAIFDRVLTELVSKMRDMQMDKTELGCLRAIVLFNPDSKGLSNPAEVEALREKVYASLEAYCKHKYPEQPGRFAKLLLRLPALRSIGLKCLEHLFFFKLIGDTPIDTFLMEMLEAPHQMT

[7] = qHTS assay for small molecule antagonists of retinoid X receptor alpha signaling (AID 588546; active = well fitted inhibition curve with a large enough effect in the signal ratio, with a control signal flat, not every such curve was filed as active; the % refers to the signal ratio;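 also: cells stimulated with 9-cis-retinoic acid as agonist; % is scaled to controls: 0 for no effect and ±100 for the full control effect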); conditions: HEK293T RXRa-UAS-bla, beta-lactamase ratio, antagonist mode; measured here: W530 green channel, cytotoxicity proxy
Outline: (§1)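 Beta-lactamase reporter inhibition, read as CCF4 fluorescence ratio (ex 405, em 460/530 nm) after 2 h at RT. HEK293T UAS-bla cells, 2500/well, were stimulated with 9-cis-RA at 500 or 100 nM final alongside test compound for 18 h at 37 C.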

[8] = biological target: Retinoic acid receptor RXR-alpha (Homo sapiens) (UniProt P19793); experiment: as above; conditions: HEK293T RXRa-UAS-bla, beta-lactamase ratio, antagonist mode
Outline: as §1

[9] = biological target: Thyroid hormone receptor beta (Homo sapiens) (UniProt P10828); experiment: qHTS assay for small molecule antagonists of thyroid hormone receptor beta signaling (AID 588547; active = well fitted inhibition curve with a large enough effect in the signal ratio, with a control signal flat, not every such curve was filed as active; the % refers to the signal ratio;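 also: cells stimulated with 0.4 nM T3 agonist during compound exposure; series mostly up to about 77 µM; % is scaled to controls: 0 for no effect and ±100 for the full control effect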); conditions: TR-UAS-bla HEK293, beta-lactamase ratio, antagonist mode, 18 h
Chain of Thyroid hormone receptor beta (Homo sapiens) (P10828 whole entry, looked up): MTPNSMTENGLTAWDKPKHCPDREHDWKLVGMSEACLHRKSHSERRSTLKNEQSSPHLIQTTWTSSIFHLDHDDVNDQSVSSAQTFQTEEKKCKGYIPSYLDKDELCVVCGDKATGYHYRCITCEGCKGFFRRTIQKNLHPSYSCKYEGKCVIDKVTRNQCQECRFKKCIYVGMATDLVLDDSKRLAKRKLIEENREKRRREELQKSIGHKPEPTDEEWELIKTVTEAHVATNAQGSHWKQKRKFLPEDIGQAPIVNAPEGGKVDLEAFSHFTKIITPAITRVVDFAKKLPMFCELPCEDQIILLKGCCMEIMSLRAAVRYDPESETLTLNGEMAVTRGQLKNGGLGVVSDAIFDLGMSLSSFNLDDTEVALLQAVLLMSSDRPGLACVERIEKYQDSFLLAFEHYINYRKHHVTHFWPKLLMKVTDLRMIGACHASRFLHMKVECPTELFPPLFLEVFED
Outline: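 TR-UAS-bla GripTite HEK293 cells in 2% charcoal/dextran FBS medium; compounds 0.59 nM to 92 uM with T3 at 0.4nM final, 18 h at 37 C. Beta-lactamase read by CCF4 fluorescence (460/530 nm); Hill fits gave IC50 and efficacy.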

[10] = biological target: Voltage-gated inwardly rectifying potassium channel KCNH2 (Homo sapiens) (UniProt Q12809); experiment: qHTS Assay for Small Molecule Inhibitors of the Human hERG Channel Activity (AID 588834; active = well fitted curve in the direction sought with a large enough effect; an effect the other way counts as inactive or inconclusive;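 also: top concentration of the series differs between compounds; % is scaled to controls: 0 for no effect and ±100 for the full control effect; lower thallium flux fluorescence means stronger hERG block; nearly all actives have a fitted effect of over 50% in size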)
Chain of Voltage-gated inwardly rectifying potassium channel KCNH2 (Homo sapiens) (Q12809 whole entry, looked up): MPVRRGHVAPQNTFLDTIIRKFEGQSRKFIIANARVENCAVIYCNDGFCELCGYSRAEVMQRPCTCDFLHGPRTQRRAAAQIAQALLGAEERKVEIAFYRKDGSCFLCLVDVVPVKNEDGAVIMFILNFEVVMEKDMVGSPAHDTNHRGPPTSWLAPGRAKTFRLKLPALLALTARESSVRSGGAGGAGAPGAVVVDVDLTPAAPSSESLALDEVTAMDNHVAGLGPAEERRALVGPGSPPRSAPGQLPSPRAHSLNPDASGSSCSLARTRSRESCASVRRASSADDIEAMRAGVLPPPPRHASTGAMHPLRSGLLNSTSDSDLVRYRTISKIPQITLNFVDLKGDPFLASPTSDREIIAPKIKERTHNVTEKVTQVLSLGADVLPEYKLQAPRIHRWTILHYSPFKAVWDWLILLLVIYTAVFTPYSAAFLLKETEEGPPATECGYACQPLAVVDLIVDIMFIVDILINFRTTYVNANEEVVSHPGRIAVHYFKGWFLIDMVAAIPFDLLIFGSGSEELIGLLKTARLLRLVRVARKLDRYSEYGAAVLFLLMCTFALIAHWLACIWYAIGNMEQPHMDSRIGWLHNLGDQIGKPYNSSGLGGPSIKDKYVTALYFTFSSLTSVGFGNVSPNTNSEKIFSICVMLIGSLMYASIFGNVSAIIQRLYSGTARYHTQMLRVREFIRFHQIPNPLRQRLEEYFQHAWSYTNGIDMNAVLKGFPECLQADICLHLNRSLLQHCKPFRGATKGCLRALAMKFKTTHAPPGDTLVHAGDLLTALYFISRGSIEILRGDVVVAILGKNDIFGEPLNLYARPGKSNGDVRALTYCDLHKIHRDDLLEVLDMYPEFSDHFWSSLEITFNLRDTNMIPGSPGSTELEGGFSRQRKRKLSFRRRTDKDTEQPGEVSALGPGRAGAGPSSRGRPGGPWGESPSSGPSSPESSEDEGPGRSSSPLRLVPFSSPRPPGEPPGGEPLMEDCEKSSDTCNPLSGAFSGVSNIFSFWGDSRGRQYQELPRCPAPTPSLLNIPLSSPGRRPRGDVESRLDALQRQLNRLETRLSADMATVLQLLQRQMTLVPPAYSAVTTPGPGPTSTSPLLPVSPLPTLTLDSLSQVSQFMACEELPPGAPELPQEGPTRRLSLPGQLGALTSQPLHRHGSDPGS
Outline: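 Measured: FluxOR fluorescence after thallium stimulation in U2OS cells transduced with hERG by baculovirus. Compounds pre-incubated around 10 min; medium Opti-MEM with 2% FCS. AC50 from Hill equation.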

[11] = qHTS assay for small molecule agonists of the antioxidant response element (ARE) signaling pathway (AID 651741; active = well fitted activation curve with a large enough effect in the signal ratio; the % refers to the signal ratio; also: % of control where 0% means no effect)
Outline: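 HepG2 ARE-bla cells plated at 2,000 cells/well and incubated 5 h at 37 C/5% CO2 received 23 nL compound in DMSO. After 16 h at 37 C, LiveBLAzer B/G FRET substrate was applied for 2 h at room temperature and fluorescence read.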

[12] = qHTS assay for small molecule activators of the p53 signaling pathway (AID 651743; active = well fitted activation curve with a large enough effect in the signal ratio, not every such curve was filed as active; the % refers to the signal ratio; also: series mostly up to about 92 µM; % of control where 0% means no effect); conditions: HCT-116 p53RE-bla, beta-lactamase FRET ratio, 16 h; activation: stronger effect = higher value
Outline: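 HCT-116 p53RE-bla, 4,000 cells/well; 5 h settle; cpd/DMSO 16 h, 37 C; LiveBLAzer B/G 2 h RT; fluorescence intensity.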

[13] = qHTS assay for small molecule disruptors of the mitochondrial membrane potential - 1 hr assay (AID 651754); also: % is scaled to controls: 0 for no effect and ±100 for the full control effect; nearly all actives have a fitted effect of over 35% in size
Outline: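 HepG2 cells, attached overnight at 37C, were exposed to compound or DMSO vehicle for 1 hr at 37C, 5% CO2, then stained with Mito-MPS dye for 30 min. Red aggregate versus green monomer fluorescence reports membrane potential.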

[14] = qHTS assay for small molecule disruptors of the mitochondrial membrane potential - 5 hr assay (AID 651755); also: % is scaled to controls: 0 for no effect and ±100 for the full control effect; nearly all actives have a fitted effect of over 40% in size
Outline: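 HepG2 cells (2,000/well), attached overnight, exposed to compound 5 hr at 37C, then Mito-MPS dye 30 min. Fluorescence read for monomers (490/535 nm) and aggregates (540/590 nm).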

[15] = biological target: Tumor necrosis factor (Homo sapiens) (UniProt P01375); experiment: qHTS assay to identify small molecules that stimulate Tumor Necrosis Factor-alpha (TNF-alpha) secretion (AID 651757; active = well fitted curve in the direction sought with a large enough effect in the signal ratio; the % refers to the signal ratio; also: 0% is about no effect)
Chain of Tumor necrosis factor (Homo sapiens) (P01375 whole entry, looked up): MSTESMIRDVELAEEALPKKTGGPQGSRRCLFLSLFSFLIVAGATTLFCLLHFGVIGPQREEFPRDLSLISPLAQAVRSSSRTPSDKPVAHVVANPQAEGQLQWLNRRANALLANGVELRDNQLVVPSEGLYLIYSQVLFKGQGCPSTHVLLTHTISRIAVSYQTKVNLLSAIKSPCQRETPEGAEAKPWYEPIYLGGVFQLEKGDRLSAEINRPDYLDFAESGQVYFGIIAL
Outline: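 THP-1 cells were exposed to compounds for 17 hrs at 37 C, after which secreted TNF-alpha was measured by homogeneous HTRF (TR-FRET) using cryptate- and XL665-labeled anti-TNF-alpha antibodies, read after 3 hr at room temperature.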

[16] = qHTS assay to identify small molecules that stimulate interleukin-8 (IL-8) secretion (AID 651758; active = well fitted activation curve with a large enough effect in the signal ratio; the % refers to the signal ratio; also: 0% is about no effect)
Outline: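 THP-1 cells (2000/well) exposed to compound 16 h at 37 C; secreted IL-8 then detected by HTRF with cryptate- and XL665-labelled anti-IL-8 antibody pair after 1-3 h at room temperature.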

[17] = qHTS assay for environmental chemicals that activate the Aryl hydrocarbon Receptor (AhR) signaling pathway (AID 651777; active = well fitted curve in the direction sought with a large enough effect; an effect the other way counts as inactive or inconclusive; also: % of control where 0% means no effect; nearly all actives have a fitted effect of over 15% in size); conditions: 1A2-DRE human hepatoma cells, luciferase, 24 h; activation: stronger effect = higher value
Outline: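 Reporter gene assay: hepatoma cells with DRE/CYP1A2-luciferase, 24 hr compound incubation at 37 C, 5% CO2, luminescence after One-Glo (30 min, RT).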

[18] = biological target: Peroxisome proliferator-activated receptor alpha (Homo sapiens) (UniProt Q07869); experiment: qHTS assay for small molecule agonists of the peroxisome proliferator-activated receptor alpha (PPARalpha) signaling pathway (AID 651778; active = well fitted curve in the direction sought with a large enough effect; an effect the other way counts as inactive or inconclusive; also: % of control where 0% means no effect); conditions: PathHunter PPARalpha complementation, chemiluminescence, 6 h; max response: stronger effect = higher value
Chain of Peroxisome proliferator-activated receptor alpha (Homo sapiens) (Q07869 whole entry, looked up, the tested form may be a part): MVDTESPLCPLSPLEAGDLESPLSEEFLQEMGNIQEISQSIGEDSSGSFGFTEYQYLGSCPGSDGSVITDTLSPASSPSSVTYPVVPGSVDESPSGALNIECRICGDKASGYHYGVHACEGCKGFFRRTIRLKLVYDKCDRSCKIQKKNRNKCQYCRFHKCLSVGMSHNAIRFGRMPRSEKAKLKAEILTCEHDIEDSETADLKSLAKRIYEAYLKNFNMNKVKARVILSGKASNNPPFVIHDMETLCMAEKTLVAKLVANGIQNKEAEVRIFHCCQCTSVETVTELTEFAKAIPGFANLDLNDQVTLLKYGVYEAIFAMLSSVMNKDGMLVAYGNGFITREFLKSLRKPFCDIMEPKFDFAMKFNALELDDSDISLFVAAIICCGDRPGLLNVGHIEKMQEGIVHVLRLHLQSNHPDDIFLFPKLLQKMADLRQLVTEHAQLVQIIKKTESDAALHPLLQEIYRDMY
Outline: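 Enzyme-fragment complementation assay in which ligand-bound PPARalpha translocates and forms an active enzyme that generates chemiluminescence. Cells were plated overnight, exposed to compound for 6 hr at 37 C, and then given detection reagent for 60 min at room temperature.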

[19] = biological target: Nuclear receptor ROR-gamma (Homo sapiens) (UniProt P51449); experiment: qHTS assay for small molecule antagonists of the retinoid-related orphan receptor gamma (ROR-gamma) signaling pathway (AID 651802; active = well fitted curve in the direction sought with a large enough effect; an effect the other way counts as inactive or inconclusive; also: series mostly up to about 92 µM; % is scaled to controls: 0 for no effect and ±100 for the full control effect; nearly all actives have a fitted effect of over 60% in size)
Chain of Nuclear receptor ROR-gamma (Homo sapiens) (P51449 whole entry, looked up): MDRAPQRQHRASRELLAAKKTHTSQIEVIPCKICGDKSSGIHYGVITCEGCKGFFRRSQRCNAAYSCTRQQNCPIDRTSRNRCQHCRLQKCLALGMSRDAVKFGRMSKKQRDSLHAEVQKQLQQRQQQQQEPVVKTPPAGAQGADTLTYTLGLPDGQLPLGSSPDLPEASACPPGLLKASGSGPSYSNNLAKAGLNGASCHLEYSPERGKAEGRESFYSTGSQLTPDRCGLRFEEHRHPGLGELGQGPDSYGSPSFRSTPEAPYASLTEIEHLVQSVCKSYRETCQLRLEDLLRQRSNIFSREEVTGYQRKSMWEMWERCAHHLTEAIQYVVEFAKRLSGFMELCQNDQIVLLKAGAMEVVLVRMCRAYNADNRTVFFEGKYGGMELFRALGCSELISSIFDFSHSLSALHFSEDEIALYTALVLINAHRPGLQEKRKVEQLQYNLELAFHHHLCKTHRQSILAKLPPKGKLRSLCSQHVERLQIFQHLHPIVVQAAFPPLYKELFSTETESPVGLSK
Outline: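 CHO cells carrying TET-inducible ROR-gamma and an ROR response element–luciferase reporter were exposed to compound, then induced with doxycycline. After 16hr at 37C, luminescence was read; lower signal indicates antagonism.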

[20] = qHTS assay for small molecule agonists of the antioxidant response element (ARE) signaling pathway measured by Nrf2-dependant transcriptional activity (AID 720636; active = well fitted curve in the direction sought with a large enough effect in the repeat runs; an effect the other way counts as inactive or inconclusive;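 also: HepG2 cells with an ARE-driven luciferase reporter; % of control where 0% means no effect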)
Outline: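 Nrf2-dependent transcription is measured in ARE-luc HepG2 cells: compound is applied for 16 hr at 37 C after a 6 hr attachment period, and luciferase activity is quantified by luminescence using ONE-Glo.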

C=CC(=C)CCC=C(C)C
1.9%: max response [5]
inactive: Potency [1] | outcome [2] | outcome [3] | outcome [4] | outcome [6] | max response [8] 7.13% | activity change % (negative = inhibition) [9] 9.36% | Potency [10] | Potency [11] | activation [12] 0.0217% | Potency [13] | Potency [14] | outcome [15] | Potency [16] | activation [17] 0.322% | max response [18] -1.83% | Potency [19] | Potency [20]
4.75%: max response [7]
